# According to PubChem BioAssay (EPA / NIEHS):
# Values joined by “and” are separate entries in the source; they are usually repeats but may differ in a detail not shown here. Equal entries are not always repeated. Active and inactive are the calls of the source. Rule for the calls: active = hit-call score of the fitted dose curve at least 0.9, where 1 is the maximum; inactive = score below 0.9.
# Read-out: TIMP metallopeptidase inhibitor 1 (TIMP1), TIMP1 (gene 7076)
# Test: BSK_MyoF_TIMP1: BioMAP Diversity Plus: MyoF Assay for TIMP metallopeptidase inhibitor 1 (TIMP1) Biomarker Activity (AID 2284269)
# Settings: primary human lung fibroblasts
# Procedure: BSK_MyoF is a cell-based, multiplexed-readout assay that uses lung fibroblasts, […], with measurements taken at 24 hours after chemical dosing in a microplate: 96-well plate.BSK_MyoF_TIMP1 is an assay component measured in the BSK_MyoF assay. It measures TIMP-1 antibody related to regulation of gene expression using ELISA technology.Data from the assay component BSK_MyoF_TIMP1 was analyzed at the endpoint, BSK_MyoF_TIMP1, in the positive analysis fitting direction relative to DMSO as the negative control and baseline of activity. Using a type of binding reporter, gain or loss-of-signal activity can be used to understand protein changes. To generalize the intended target to other relatable targets, this assay endpoint is annotated to the 'protease' intended target family, where the subfamily is 'matrix metalloproteinase'.
# The levels of cell surface (or secreted, indicated by the prefix "s") biomarker endpoints were measured by ELISA. Overt cytotoxicity to cells in confluent adherent cultures (all systems other than the BT system) was assessed by measuring total protein levels using sulforhodamine B (SRB) staining in parallel cultures at the time of biomarker measurements, indicated as SRB endpoints. For proliferation assays for adherent cell types, individual cell types are cultured at sub-confluence and relative cell numbers quantified by SRB staining at time points optimized for each system (48 h: 3C and CASM3C systems; 72 h: BT and HDF3CGF systems; 96 h: SAg system). SRB was performed by staining cells with 0.1% SRB after fixation with 10% TCA and reading wells at 560 nm.Viability and proliferation of PBMC (T cells) was quantified by Alamar Blue reduction for the SAg and BT systems. For PBMC viability (referred to as PBMC Cytotoxicity within the assay endpoint names), cells were plated (75,000/well in a 96-well plate) and then chemical samples added for 1 h before addition of activators, SEB and TSST-1 (20 ng/mL final concentration each). Cells were incubated for 90 h. Then, Alamar Blue (20 uL/well) (Invitrogen, Cat DAL1100) was added for 6 h, and the plates were read with a fluorescence microplate reader at 546/580 nm (excitation/emission). For PBMC proliferation, cells were plated and activated as above but incubated for only 16 h prior to addition of Alamar Blue. Plates were read after 6 h.
SMILES,outcome,AC50
Cc1ccc(C(=O)c2ccccc2)cc1,inactive,
O=C1c2ccc(O)c(O)c2C(=O)c2c(O)ccc(O)c21,inactive,
O=C(O)CCC(F)(F)C(F)(F)C(F)(F)C(F)(F)C(F)(F)C(F)(F)F,inactive,
NC(=NCCCCCCN=C(N)/N=C(\N)Nc1ccc(Cl)cc1)/N=C(\N)Nc1ccc(Cl)cc1,,4.84 µM (active)
COc1cccc(O)c1,inactive,
CCCCCc1ccc(O)cc1,,20 µM (active)
C=CC(=C)CC/C=C(\C)CCC=C(C)C,inactive,
CC[N+](CC)(CC)Cc1ccccc1,inactive,
Clc1ccc(Nc2nnc(Cc3ccncc3)c3ccccc23)cc1,inactive,
CC(C)(C)c1ccc(O)c(O)c1,,31.2 µM (active)
O=C(O)CCC(F)(F)C(F)(F)C(F)(F)C(F)(F)C(F)(F)F,inactive,
COc1cc(OC)nc(NC(=O)NS(=O)(=O)Nc2ccccc2C(=O)N(C)C)n1,inactive,
O=C(NCc1ncc(C(F)(F)F)cc1Cl)c1c(Cl)cccc1Cl,inactive,
Cc1cccc2c1ccc1ccccc12,inactive,
CCCCC(CC)C(=O)OCCOCCOCCOCCOC(=O)C(CC)CCCC (stereo not drawn),inactive,
CN(Cc1cnc2nc(N)nc(N)c2n1)c1ccc(C(=O)N[C@@H](CCC(=O)O)C(=O)O)cc1,inactive,
O=C(CC(=O)C(F)(F)C(F)(F)C(F)(F)F)c1cccs1,inactive,
Cc1ccc(N=Nc2c(O)ccc3ccccc23)c(C)c1,inactive,
C[C@]12CC[C@@H]3c4ccc(O)cc4CC[C@H]3[C@@H]1C[C@@H](O)[C@@H]2O,inactive,

SMILES,outcome,AC50
CN(CCO)S(=O)(=O)C(F)(F)C(F)(F)C(F)(F)C(F)(F)C(F)(F)C(F)(F)C(F)(F)C(F)(F)F,inactive,
COC1=CC(=O)C[C@@H](C)[C@]12Oc1c(Cl)c(OC)cc(OC)c1C2=O,inactive,
C=CC(=O)OCCC(F)(F)C(F)(F)C(F)(F)C(F)(F)C(F)(F)C(F)(F)C(F)(F)C(F)(F)F,inactive,
O=P(O)(O)CCC(F)(F)C(F)(F)C(F)(F)C(F)(F)C(F)(F)C(F)(F)C(F)(F)C(F)(F)F,inactive,
CCOC(=O)CN[C@@H](C(=O)N1CC[C@H]1C(=O)NCc1ccc(/C(N)=N/O)cc1)C1CCCCC1,inactive,
O=S(=O)(O)C(F)(F)C(F)(F)C(F)(F)C(F)(F)C(F)(F)C(F)(F)C(F)(F)C(F)(F)C(F)(F)C(F)(F)F,inactive,
Oc1cc2ccccc2cc1O,inactive,
OCC(F)(F)C(F)(F)C(F)(F)C(F)(F)C(F)(F)C(F)(F)C(F)(F)C(F)(F)C(F)(F)C(F)(F)C(F)(F)F,inactive,
CN(C)c1ccc(C(=C2C=CC(=[N+](C)C)C=C2)c2ccccc2)cc1,,0.697 µM (active)
C=COC(=O)C(C)(C)CCCCCC,inactive,
O=C(NO)c1ccccc1,inactive,
CCCCCCCCCCCCCCCCCC[N+](C)(C)Cc1ccccc1,,4.88 µM (active)
C=CC(C)(CCC=C(C)C)OC(C)=O (stereo not drawn),inactive,
COCN(COC)c1nc(N(COC)COC)nc(N(COC)COC)n1,inactive,
O=C(O)C(F)(F)OC(F)(F)C(F)(F)OC(F)(F)C(F)(F)OC(F)(F)C(F)(F)C(F)(F)C(F)(F)F,,8.18 µM (active) and 8.09 µM (active)
O=C1OC2(c3ccccc31)c1cc(I)c(O)c(I)c1Oc1c2cc(I)c(O)c1I,,7.73 µM (active)
OCCN1CN(CCO)CN(CCO)C1,inactive,
CC1=NN(c2ccccc2)C(=O)C1,inactive,
O=P(O)(O)CCC(F)(F)C(F)(F)C(F)(F)C(F)(F)C(F)(F)C(F)(F)F,inactive,
